Here are results for 38 compounds from PubChem BioAssay AID686928 (Broad Institute, 2013).

Results with a measured potency or affinity are listed apart. Active and inactive are the calls of the source. No rule for the calls is given here.

This assay in a line: human cervical cancer cell viability loss – 24 h, plate reader, dry powder, cytotoxicity control, dose response (AID 686928). Particulars: HeLa cytotoxicity; series mostly up to 80 µM.
Turning to `Cn1cnc(=O)c2ccccc21`, the call was inactive.

In the case of `O=c1ncn(-c2ccc(Cl)c(Cl)c2)c2ccccc12`, the result was inactive.

In the case of `O=C(Nc1nnc(-c2ccc3c(c2)OCCO3)o1)C1CCC1`, the compound was classed as inactive.

For `O=C(Nc1nnc(-c2ccccc2Cl)o1)C1CCCCC1`, the compound was classed as inactive.

As to `CCc1ccc2cc3c(NC(=O)c4ccco4)nn(C)c3nc2c1`, the result was inactive.

For the compound `COC(=O)c1ccccc1Nc1cccc(Cl)c1`, the result was inactive.

With `O=C(Nc1nnc(-c2cccnc2)o1)C1CCCCC1`, the outcome was inactive.

On to `CCC(C)(C)C(=O)Nc1nnc(-c2ccc3c(c2)OCCO3)o1`, for which the compound was classed as inactive.

In the case of `O=C(Cc1ccc(-c2ccccc2)cc1)NC1COC1`, the call was inactive.

As to `NC(=O)c1ccccc1Nc1ccccc1`, the result was inactive.

Turning to `Cc1cc(F)c2cc3c(NC(=O)c4ccco4)nn(C)c3nc2c1`, the call was inactive.

In the case of `O=C(CC1CCCCC1)Nc1nnc(-c2cccnc2)o1`, the result was inactive.

As to `O=C(Nc1nnc(-c2ccc3c(c2)OCCO3)o1)C1CCCC1`, the outcome was inactive.

`Cc1ccc2cc3c(NC(=O)C4CCCC4)nn(C)c3nc2c1`: the compound was called inactive.

On to `O=c1ncn(-c2cccc(Cl)c2)c2ccc(Cl)cc12`, for which the result was inactive.

Turning to `COc1cccc(-c2nnc(NC(=O)C3CCCCC3)o2)c1`, the compound was classed as inactive.

Take `O=C(Cc1ccc(-c2ccccc2)cc1)N[C@@H]1CCOC1` (racemic): the outcome was inactive.

In the case of `O=C(Nc1nnc(-c2ccncc2)o1)C1CCC1`, the compound was classed as inactive.

Regarding `Cc1ccc2c(c1)c(=O)ncn2-c1cccc(Cl)c1`, the result was inactive.

With `Cc1ccc2cc3c(NC(=O)c4ccccn4)nn(C)c3nc2c1`, the result was inactive.

On to `O=c1ncn(-c2ccccc2)c2ccccc12`, for which the result was inactive.

Consider `Cn1nc(NC(=O)c2ccco2)c2cc3ccccc3nc21`, for which the call was inactive.

Regarding `O=c1ncn(-c2cccc(Cl)c2)c2cccc(Cl)c12`, the result was inactive.

As for `O=C(Cc1ccc(-c2ccccc2)cc1)NC1CNC1`, the result was inactive.

For the compound `c1ccc(CNc2nnc(-c3ccc4c(c3)OCCO4)o2)cc1`, the call was inactive.

In the case of `O=c1[nH]cnc2ccccc12`, the result was inactive.

With `O=c1ncn(-c2ccc(F)c(Cl)c2)c2ccccc12`, the compound was called inactive.

For `COc1ccc(S(=O)(=O)Nc2nnc(-c3ccc4c(c3)OCCO4)o2)cc1`, the call was inactive.

For the compound `COc1ccc(-c2nnc(NC(=O)C3CCCCC3)o2)cc1`, the outcome was inactive.

As for `O=S(=O)(Nc1nnc(-c2ccc3c(c2)OCCO3)o1)c1ccc(Cl)cc1`, the compound was called inactive.

As for `NC(=O)c1ccccc1Nc1cccc(Cl)c1`, the compound was classed as inactive.

Consider `Cc1cccc(-n2cnc(=O)c3ccccc32)c1`, for which the result was inactive.

For the compound `O=C(Nc1nnc(-c2cccc(Cl)c2)o1)C1CCCCC1`, the outcome was inactive.

In the case of `O=C(Cc1ccc(-c2ccccc2)cc1)NC1CCC1`, the result was inactive.

For the compound `O=c1ncn(Cc2ccc(Cl)cc2)c2ccccc12`, the compound was classed as inactive.

Consider `O=c1ncn(-c2ccc(Cl)cc2)c2ccccc12`, for which the call was inactive.

With `O=c1nc(-c2ccccc2)n(-c2cccc(Cl)c2)c2ccccc12`, the compound was classed as inactive.

Consider `Cn1nc(NC(=O)c2ccco2)c2cccnc21`, for which the call was inactive.
